About 2,200 (0.71%) of roughly 310,000 compounds showed an effect of 50% or more. The effect is printed as a negative number. The sample holds strong results, similar compounds and a random draw of the others, so the mix is not that of the screen.
target: human ether-à-go-go-related gene (hERG) potassium channel (human, UniProt Q12809); assay: primary screen, population patch clamp on CHO cells stably expressing hERG; higher = less effect of the substance
Method: Briefly, Chinese hamster ovary (CHO) cells stably expressing the hERG channel were dislodged from tissue culture flasks and dispensed into PPC plates. […] During the recording, background leak currents were estimated by a 100 ms step to -80 mV from an initial holding potential of -70 mV and subtracted from the subsequent current measurement. The campaign was conducted in two phases using slight differences in recording protocol. In the first phase, the initial voltage pulse used a 100 ms step to -30 mV from a holding potential of -70 mV, a 2 s conditioning step to +25 mV, and a 2 s test step to -30 mV. During the second phase of the screen, the potential during the conditioning step was raised to +45 mV. In both phases of the campaign, a secondary voltage pulse was applied using the same parameters as the second phase initial pulse. The initial and secondary pulses were applied in the absence of compound, and upon application of 1 μM and 10 μM test concentrations. Small molecule effects on hERG current density were quantified by […].

Chain of human ether-à-go-go-related gene (hERG) potassium channel (Q12809 whole entry, looked up): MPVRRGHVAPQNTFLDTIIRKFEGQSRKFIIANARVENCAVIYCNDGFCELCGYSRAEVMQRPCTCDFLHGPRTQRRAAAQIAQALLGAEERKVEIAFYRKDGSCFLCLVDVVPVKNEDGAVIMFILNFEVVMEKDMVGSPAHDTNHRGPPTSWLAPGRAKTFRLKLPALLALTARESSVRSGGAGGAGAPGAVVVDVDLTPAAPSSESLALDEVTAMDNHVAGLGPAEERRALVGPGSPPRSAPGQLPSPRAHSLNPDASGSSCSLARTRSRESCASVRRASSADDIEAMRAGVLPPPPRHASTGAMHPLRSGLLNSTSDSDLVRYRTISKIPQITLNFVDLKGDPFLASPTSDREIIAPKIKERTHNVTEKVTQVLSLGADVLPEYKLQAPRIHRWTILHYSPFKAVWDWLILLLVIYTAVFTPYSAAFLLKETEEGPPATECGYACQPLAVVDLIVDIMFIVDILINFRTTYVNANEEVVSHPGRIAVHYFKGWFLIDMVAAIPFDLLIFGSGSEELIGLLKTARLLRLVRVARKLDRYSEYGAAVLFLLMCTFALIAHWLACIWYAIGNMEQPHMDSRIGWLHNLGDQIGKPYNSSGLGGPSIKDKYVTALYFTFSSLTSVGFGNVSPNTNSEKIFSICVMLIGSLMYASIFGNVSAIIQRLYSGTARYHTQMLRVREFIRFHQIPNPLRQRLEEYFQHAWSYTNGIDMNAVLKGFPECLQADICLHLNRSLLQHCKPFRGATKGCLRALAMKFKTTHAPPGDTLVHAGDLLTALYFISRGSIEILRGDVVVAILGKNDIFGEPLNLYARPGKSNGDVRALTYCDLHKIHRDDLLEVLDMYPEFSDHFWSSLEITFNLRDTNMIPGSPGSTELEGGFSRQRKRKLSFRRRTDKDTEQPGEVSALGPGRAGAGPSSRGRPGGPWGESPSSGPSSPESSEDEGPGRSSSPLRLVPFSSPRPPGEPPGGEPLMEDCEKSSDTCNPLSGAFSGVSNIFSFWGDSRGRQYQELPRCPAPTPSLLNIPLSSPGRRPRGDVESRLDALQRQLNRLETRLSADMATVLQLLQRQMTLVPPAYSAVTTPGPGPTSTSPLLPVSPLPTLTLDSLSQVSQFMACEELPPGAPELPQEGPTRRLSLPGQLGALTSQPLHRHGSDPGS

SMILES	hERG current change (%, negative = inhibition) at 1uM [%]
O=C(CCc1ccccc1)Nc1sc2c(c1C(=O)O)CCCC2	20.1
O=C(CSc1nc2ccccc2c(=O)n1Cc1ccco1)N1CCCC1	-81.3
COCCCn1c(=O)/c(=C\c2ccccc2OC(F)F)s/c1=C(/C#N)C(=O)N1CCOCC1	9.19
O=C(CN1CCN(Cc2ccccc2)CC1)Nc1ccccc1-c1ccccc1	-39.6
O=C(CCCCCn1c(SCC(=O)c2ccccc2)nc2ccccc2c1=O)NCc1ccco1	14.7
CCOC(=O)N1CCN(Cc2nc(N)nc(Nc3ccc(Oc4ccccc4)cc3)n2)CC1	-36.8
O=C1C(=O)N(CCN2CCOCC2)C(c2cccc(Cl)c2)/C1=C(\O)c1ccc2c(c1)OCCO2 (stereo not shown)	2.15
COc1ccccc1/C=C/CN1CCC(Oc2ccc(C(=O)N3CCCCC3)cc2)CC1	7.23
CCN(CC)C(=O)CN(c1cccc(OC)c1)S(=O)(=O)c1ccc(C)cc1	13.2
Cc1cccn2c(=O)c3cc(C#N)c(=N)n(CCCN4CCOCC4)c3nc12	-78.1
O=C(CCn1c(=O)c2ccccc2n(Cc2cccnc2)c1=O)NCc1ccc2c(c1)OCO2	9.51
Cc1sc2ncnc(N3CCOCC3)c2c1C	-5.93
COc1ccc(/C=C/CN2CCCC(CCC(=O)NCc3ccc(F)c(F)c3)C2)cc1 (stereo not shown)	-54.3
O=C(Nc1cc(SCC(O)CO)cc([N+](=O)[O-])c1)c1ccc(-n2cnnn2)cc1 (stereo not shown)	17.4
CC1CCC(NC(=O)CN2CCCN(Cc3ccc(F)cc3Cl)C2=O)CC1 (stereo not shown)	8.34
Cc1cccc(N2CCN(C(=O)c3ccc4nc(N5CCCCC5)sc4c3)CC2)c1C	8.76
Fc1cccc(Cc2noc(CN3CCOCC3)n2)c1	10.8
O=C(Oc1ccc2c(c1)CCC2)N1CCOCC1	11.3
Cc1ccccc1N/N=C1\CCCNC1=O	6.51
CCN(CC(=O)NCc1ccc(Cl)cc1)C(=O)/C=C/c1ccc(C#N)cc1	-52.1
Cc1ccc(Nc2nc(N)nc(CN3CCN(C(=O)c4ccco4)CC3)n2)cc1Cl	-54.1
CCOC(=O)C1(CCc2ccccc2)CCN(Cc2nccn2CC)CC1	-47.2

SMILES	hERG current change (%, negative = inhibition) at 1uM [%]
CNC(=O)/C(=C\C=C\c1ccccc1)NC(=O)c1ccc([N+](=O)[O-])cc1	-85
CCCN1CCN(CCCNC(=O)c2cc3c(s2)-c2c(C)cccc2OC3)CC1	-67.5
CN1CCN(C(=O)CCC(=O)NCc2ccc(F)cc2)CC1	9.84
CCOC(=O)CNC(=O)Cn1cnc2c(nnn2-c2cccc(Cl)c2)c1=O	-0.825
Cc1cc(=O)n(C)c(=O)n1CCCCOc1cccc([N+](=O)[O-])c1	9.25
OCC1(CCOc2ccccc2)CCN(Cc2ccccc2OC(F)F)CC1	-54.4
COC(=O)C1CC(Cl)CN1c1ncc(C(F)(F)F)cc1Cl (stereo not shown)	15.5
CS(=O)(=O)Cc1cccc(C(=O)NC2CCSc3ccccc32)c1 (stereo not shown)	16.3
Cc1cccc(NS(=O)(=O)c2cccc(C(=O)NCC3(N4CCCCC4)CCCCC3)c2)c1	-45.1
Cl.O=C(NCCN1CCCC1)c1ccc(Cl)cc1Cl	16.6
COc1ccc(CCN=Cc2c(C)[nH]n(-c3ccc([N+](=O)[O-])cc3)c2=O)cc1OC	7
OCC1(CCc2ccccc2)CCN(Cc2cc(Cl)ccc2O)CC1	-5.01
CCCc1[nH]n(-c2ccc([N+](=O)[O-])cc2)c(=O)c1C=NCCN1CCNCC1	-9.24
O=C(Nc1c(C(=O)N2CCC(N3CCCCC3)CC2)oc2ccccc12)c1ccc(F)cc1	-47.7
CC1=CC(=O)C=C(C)C1=NOc1ccc([N+](=O)[O-])cc1	-11.7
O=C(O)C1CCCN1c1nc(-c2ccc(Cl)c(Cl)c2)cc(C(F)(F)F)n1 (stereo not shown)	7.97
Cc1ccc(CN2CCN(Cc3cccc(C)n3)CC2CCO)cc1 (stereo not shown)	-2.38
O=S(=O)(Nc1ccc(Cl)cn1)c1ccc(Cl)cc1	16.8
O=C(CN1CCCCCC1)Nc1ccc(Cl)cc1F	14.6
CCOC(=O)C1CCN(CC(O)COc2ccc(C(C)=O)cc2)CC1.Cl (stereo not shown)	-30.4
CCc1cc2c(=O)n(Cc3ccco3)c(SCC(=O)NCC3CCCO3)nc2s1 (stereo not shown)	-60.5
Cn1c(=O)n(C)c2cc(NS(C)(=O)=O)ccc21	8.26

SMILES	hERG current change (%, negative = inhibition) at 1uM [%]
CCCCc1cc(=O)oc2c(C)c(OCC(=O)NCCN3CCOCC3)ccc12	-77.1
O=C(COc1ccc([N+](=O)[O-])cc1)Nc1ccc(S(=O)(=O)N2CCOCC2)cc1	-55.1
COc1ccc(/C=C(\NC(=O)c2ccc(C)cc2)C(=O)NCCCN2CCOCC2)cc1OC	14.1
Cl.OCCN1CCN(CCOc2ccccc2-c2ccccc2)CC1	6.46
O=C(NCCCN1CCCC1)c1ccc(CS(=O)(=O)c2ccc(Cl)cc2)o1	18.1
COc1ccc(NC(=O)c2ccc(-n3cccn3)nc2)c(OC)c1	17.4
COc1ccc2nc(C)cc(N3CCN(c4ccccc4)CC3)c2c1	-29
Cc1oc(CN2CCOCC2)cc1C(=O)O	7.66
COc1c(C)cc(S(=O)(=O)NCc2ccccn2)c(C)c1C	9.43
Fc1cccc(CSc2ccc3nnc(-c4ccccn4)n3n2)c1	-50.2
CCCN=C(C)c1c(-c2ccccc2)[nH]n(-c2nc3ccccc3s2)c1=O	7.75
Cn1cccc1C(=O)NCC(c1ccc(F)cc1)N1CCOCC1 (stereo not shown)	5.02
O=C(c1ccco1)N1CCN(C(=O)C2CCN(S(=O)(=O)c3cccs3)CC2)CC1	-26.1
CC(C)(C)NC(=O)CSCc1ccc(Br)cc1	1.24
O=C(O)c1ccc2c(=O)[nH]c(CN3CCOCC3)nc2c1	15.6
N#Cc1c(N)n(CCOC(=O)c2cccc([N+](=O)[O-])c2)c2nc3ccccc3nc12	13.1
CN(C)/C=N/c1cc(=O)[nH]c(=O)n1CC1CC1	17.1
O=C(CN1CCCCCC1)Nc1ccc([N+](=O)[O-])cc1Br	10.1
O=C(CN1CCN(Cc2ccccc2Cl)CC1)N=Nc1c(O)[nH]c2ccccc12	-5.17
CCOC(=O)C1(CCOc2ccccc2)CCN(Cc2cccc(OC)c2O)CC1	-54.1
CCOc1ccc(S(=O)(=O)N(CC(=O)NCc2cccnc2)c2ccc(C)cc2)cc1	-52.4
CCN(CC)C(=O)C(=O)c1ccn(-c2c(C)csc2C(=O)OC)c1	7.53

SMILES	hERG current change (%, negative = inhibition) at 1uM [%]
Cc1cc(F)c(F)c(C(=O)N2CCC(C)CC2)c1Cl	5.24
O=C(Nc1ccc2c(c1)OCCO2)C1CCN(C(=O)c2ccc(Cl)cc2)CC1	3.04
Cc1c(Cl)cccc1NC(=S)NNc1ncc(C(F)(F)F)cc1Cl	4.45
c1cncc(COC2CCCN(Cc3nc(-c4cccs4)no3)C2)c1 (stereo not shown)	15.7
COc1ccc(C(=O)NCCc2ccc(C)cc2)cc1OC1CCN(C(C)=O)CC1	9.4
O=C(Nc1ccc2c(c1)OCO2)C1CCN(C(=O)c2ccc([N+](=O)[O-])cc2)CC1	-74.6
O=c1[nH]c2ccccc2cc1CN(Cc1cccnc1)S(=O)(=O)c1ccc([N+](=O)[O-])cc1	-5.07
COc1cccc(-c2nc(CS(=O)(=O)CC(=O)NCCC(C)C)c(C)o2)c1	14.4
COc1cc2c(cc1OC)C(c1ccc([N+](=O)[O-])cc1)N(C(C)=O)CC2 (stereo not shown)	5.11
O=C(CN1CCN(C/C=C/c2ccccc2)CC1)NCc1ccccc1	-53.6
O=Cc1ccc(-c2ccc(C(=O)O)cc2)o1	-2.38
CCCCCn1c(=O)c(C(=O)NCc2ccncc2)c(O)c2ccccc21	2.72
C[C@H]1CN=C(N(C)C)N1CCC1CCCCC1	13.6
CCCn1c(SCC(=O)Nc2cccc(C(=O)OCC)c2)nnc1-c1ccoc1C	5.88
CC(C)CC(=O)Nc1nnc(S(=O)(=O)N(C)Cc2ccco2)s1	21
CC(C)OCCCn1c(=N)c(C(N)=S)cc2c(=O)n3ccccc3nc21	-74.5
O=C(N/N=C/c1cn(-c2ccccc2)nc1-c1cccnc1)c1cccnc1	-26.3
CN(C(=O)c1ccc(OC2CCN(S(=O)(=O)N(C)C)CC2)cc1)C1CCCCC1	-1.59
Cc1ccc(-c2nn(-c3ccccc3)cc2C(=O)NCC2CCCO2)cc1 (stereo not shown)	1.49
